Laboratory results reported in PubChem BioAssay (NCI).
This is part of a sample that, as a whole, favours compounds with a hit. Of some 83,000 tested, about 20% had one in any assay.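 Activity criterion: percent growth below 10, measured after cells in 96-well plates were exposed to a single compound concentration for 48 hours.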 Calls of active or inactive are those of the source.

Columns and labels:
Test in all cases: NCI-60 one-dose screen, 48 h (100 = growth as untreated, 0 = no growth, -100 = all killed)
Conditions in all cases: 10 µM unless noted
SR leukemia = test system: SR leukemia
RPMI-8226 leukemia = test system: RPMI-8226 leukemia
OVCAR-8 ovarian = test system: OVCAR-8 ovarian
OVCAR-5 ovarian = test system: OVCAR-5 ovarian
OVCAR-4 ovarian = test system: OVCAR-4 ovarian
SK-OV-3 ovarian = test system: SK-OV-3 ovarian
OVCAR-3 ovarian = test system: OVCAR-3 ovarian
HS 578T breast = test system: HS 578T breast
NCI/ADR-RES ovarian = test system: NCI/ADR-RES ovarian
IGROV1 ovarian = test system: IGROV1 ovarian

Measured: growth

CCOC(=O)c1cc2oc(/C=C/c3cc(=O)c4cc(Cl)ccc4o3)cc2[nH]1
inactive: SR leukemia 87.9% | RPMI-8226 leukemia 94.3% | OVCAR-8 ovarian 105% | OVCAR-5 ovarian 89.3% | OVCAR-4 ovarian 89.6% | SK-OV-3 ovarian 98.5% | OVCAR-3 ovarian 72.3% | HS 578T breast 71.2% | NCI/ADR-RES ovarian 93.6%

COc1ccc(C(=O)COc2cccc(/C=C3\CSc4ccc(Cl)cc4C3=O)c2)cc1
inactive: SR leukemia 20% | OVCAR-8 ovarian 78.4% | OVCAR-5 ovarian 93.5% | OVCAR-4 ovarian 64.6% | SK-OV-3 ovarian 94.6% | OVCAR-3 ovarian 88% | HS 578T breast 91% | NCI/ADR-RES ovarian 84.3%
active: RPMI-8226 leukemia -13.7%

COc1cc2c(cc1OC)C(=O)/C(=C/c1cccc(OCC(=O)c3ccccc3)c1)C2
inactive: SR leukemia 42.2% | RPMI-8226 leukemia 43.3% | OVCAR-8 ovarian 76.8% | OVCAR-5 ovarian 105% | OVCAR-4 ovarian 86% | SK-OV-3 ovarian 117% | HS 578T breast 77.2% | NCI/ADR-RES ovarian 50.2%

Nc1nc(NC2CC2)c2ncn(C3C=CC(CO)C3)c2n1 (stereo not drawn)
inactive: SR leukemia 80.8% | RPMI-8226 leukemia 111% | OVCAR-8 ovarian 93.9% | OVCAR-5 ovarian 103% | OVCAR-4 ovarian 106% | SK-OV-3 ovarian 117% | HS 578T breast 104%

Cc1cc(C)cc(S(=O)(=O)n2ccc(-c3ccc4c(c3)CCC(C)(C)O4)n2)c1
inactive: SR leukemia 76.5% | RPMI-8226 leukemia 73.2% | OVCAR-8 ovarian 91% | OVCAR-5 ovarian 116% | OVCAR-4 ovarian 67.3% | IGROV1 ovarian 105% | OVCAR-3 ovarian 87.9% | HS 578T breast 92.7% | NCI/ADR-RES ovarian 79%

O=C1C(=O)c2c(nc3ccc(Cl)cn23)-c2ccccc21
active: SR leukemia -86.5% | RPMI-8226 leukemia -53.7% | OVCAR-8 ovarian -100% | OVCAR-5 ovarian -100% | OVCAR-4 ovarian -100% | SK-OV-3 ovarian -100% | OVCAR-3 ovarian -96% | HS 578T breast -33.8% | NCI/ADR-RES ovarian -41.1%

COc1ccc(-c2cc(-c3cccnc3)nc(S(=O)(=O)CC(=O)Nc3ccc(C)cc3)c2C#N)cc1OC
inactive: SR leukemia 77.4% | RPMI-8226 leukemia 79.8% | OVCAR-8 ovarian 91.6% | OVCAR-5 ovarian 120% | OVCAR-4 ovarian 90.3% | IGROV1 ovarian 107% | OVCAR-3 ovarian 95.4% | HS 578T breast 81.9% | NCI/ADR-RES ovarian 86.8%

Cc1ccc(-c2csc(N)n2)cc1
inactive: SR leukemia 86.3% | RPMI-8226 leukemia 89.2% | OVCAR-8 ovarian 101% | OVCAR-5 ovarian 94% | OVCAR-4 ovarian 94% | SK-OV-3 ovarian 108% | OVCAR-3 ovarian 114% | HS 578T breast 115% | NCI/ADR-RES ovarian 104%

COC(=O)N/N=C/c1coc2ccc(Cl)cc2c1=O
inactive: SR leukemia 53.8% | RPMI-8226 leukemia 60.3% | OVCAR-8 ovarian 110% | OVCAR-5 ovarian 95.3% | OVCAR-4 ovarian 97% | SK-OV-3 ovarian 92.3% | OVCAR-3 ovarian 63.4% | HS 578T breast 92.8% | NCI/ADR-RES ovarian 99%

O=C(NN1C(=O)c2cc(C(=O)O)c(C(=O)O)cc2C1=O)c1ccncc1
inactive: SR leukemia 119% | RPMI-8226 leukemia 103% | OVCAR-8 ovarian 112% | OVCAR-5 ovarian 107% | OVCAR-4 ovarian 116% | SK-OV-3 ovarian 110% | OVCAR-3 ovarian 131% | HS 578T breast 104% | NCI/ADR-RES ovarian 116%

O=C(O)c1ccc(CNS(=O)(=O)c2ccc3ccccc3c2)cc1
inactive: SR leukemia 33.4% | RPMI-8226 leukemia 112% | OVCAR-8 ovarian 67.7% | OVCAR-5 ovarian 115% | OVCAR-4 ovarian 98.3% | SK-OV-3 ovarian 109% | OVCAR-3 ovarian 94.9% | HS 578T breast 81% | NCI/ADR-RES ovarian 128%

CCCCN1c2nc3ccccc3cc2Sc2cc3ccccc3nc21
inactive: SR leukemia 76.5% | RPMI-8226 leukemia 78.4% | OVCAR-8 ovarian 106% | OVCAR-5 ovarian 93.6% | OVCAR-4 ovarian 93.7% | SK-OV-3 ovarian 112% | OVCAR-3 ovarian 294% | HS 578T breast 99.8% | NCI/ADR-RES ovarian 106%

CCOC1Oc2ccccc2C(=O)/C1=N/c1nccs1 (stereo not drawn)
inactive: SR leukemia 57.1% | RPMI-8226 leukemia 36.3% | OVCAR-8 ovarian 114% | OVCAR-5 ovarian 99.1% | OVCAR-4 ovarian 94.5% | SK-OV-3 ovarian 97.7% | OVCAR-3 ovarian 64.7% | HS 578T breast 90.3% | NCI/ADR-RES ovarian 87.9%

CC1Cc2ccccc2N1C(=O)c1ccc(C(=O)c2ccccc2)cc1 (stereo not drawn)
inactive: SR leukemia 97.6% | RPMI-8226 leukemia 74.3% | OVCAR-8 ovarian 88.4% | OVCAR-5 ovarian 143% | OVCAR-4 ovarian 71.2% | SK-OV-3 ovarian 102% | OVCAR-3 ovarian 78.9% | HS 578T breast 96.3% | NCI/ADR-RES ovarian 61.7%

C=C(CN1CCc2c([nH]c3ccccc23)C1)c1ccc(C(=O)Nc2ccon2)cc1
inactive: SR leukemia 80.9% | RPMI-8226 leukemia 78.4% | OVCAR-8 ovarian 78.2% | OVCAR-5 ovarian 90.2% | OVCAR-4 ovarian 85.5% | SK-OV-3 ovarian 61.8% | OVCAR-3 ovarian 92.6% | HS 578T breast 94.4% | NCI/ADR-RES ovarian 99.9%

COc1cc(/C=C/c2cc(/C=C/c3ccc(O)c(OC)c3)n(C(=O)Cc3ccccc3)n2)ccc1O
active: SR leukemia 4.44% | RPMI-8226 leukemia -34.2% | OVCAR-8 ovarian -17% | OVCAR-5 ovarian -18.7% | OVCAR-4 ovarian 7.27% | HS 578T breast 9.84%
inactive: IGROV1 ovarian 11.4% | NCI/ADR-RES ovarian 21.7%

c1ccc(N2c3nc4ccccc4cc3Sc3cc4ccccc4nc32)nc1
inactive: SR leukemia 77.7% | RPMI-8226 leukemia 80.9% | OVCAR-8 ovarian 88.8% | OVCAR-5 ovarian 81.9% | OVCAR-4 ovarian 102% | SK-OV-3 ovarian 104% | OVCAR-3 ovarian 96.7% | HS 578T breast 83.2% | NCI/ADR-RES ovarian 82.7%

C=CCNC(=O)/C(=C/c1cccc([N+](=O)[O-])c1)NC(=O)c1ccccc1
inactive: SR leukemia 207% | RPMI-8226 leukemia 108% | OVCAR-8 ovarian 98.7% | OVCAR-5 ovarian 101% | OVCAR-4 ovarian 99.3% | SK-OV-3 ovarian 99.9% | HS 578T breast 108%

COC(=O)c1cc2c(/C=C3/NC(=S)NC3=O)coc2n1C
inactive: SR leukemia 78.3% | RPMI-8226 leukemia 75.8% | OVCAR-8 ovarian 76.3% | OVCAR-5 ovarian 96.7% | OVCAR-4 ovarian 112% | SK-OV-3 ovarian 68.5% | OVCAR-3 ovarian 95.6% | HS 578T breast 66.3% | NCI/ADR-RES ovarian 105%

COc1cc(-c2nc3nc4sc(C)c(C)c4c(=O)n3[nH]2)cc(OC)c1OC
inactive: SR leukemia 30.7% | RPMI-8226 leukemia 74.3% | OVCAR-5 ovarian 96.4% | OVCAR-4 ovarian 93.5% | SK-OV-3 ovarian 92% | IGROV1 ovarian 66.6% | OVCAR-3 ovarian 93.1% | HS 578T breast 87.7% | NCI/ADR-RES ovarian 70.8%

O=C1CNc2cc(Cl)ccc2N1
inactive: SR leukemia 94.7% | RPMI-8226 leukemia 103% | OVCAR-5 ovarian 102% | OVCAR-4 ovarian 115% | SK-OV-3 ovarian 106% | IGROV1 ovarian 103% | OVCAR-3 ovarian 108% | HS 578T breast 97.4% | NCI/ADR-RES ovarian 108%

CC1CN(C2CCCCC2)C(=O)NC1=O (stereo not drawn)
inactive: SR leukemia 80.3% | RPMI-8226 leukemia 111% | OVCAR-5 ovarian 105% | OVCAR-4 ovarian 116% | SK-OV-3 ovarian 107% | IGROV1 ovarian 110% | OVCAR-3 ovarian 111% | HS 578T breast 110% | NCI/ADR-RES ovarian 119%

Cc1nn(-c2ccccc2)c2nc(N)c(C3=NCCO3)nc12
inactive: SR leukemia 104% | RPMI-8226 leukemia 87.2% | OVCAR-8 ovarian 95.9% | OVCAR-5 ovarian 93.3% | SK-OV-3 ovarian 94.2% | IGROV1 ovarian 94.4% | OVCAR-3 ovarian 114% | HS 578T breast 82.2% | NCI/ADR-RES ovarian 101%

CO[C@H]1/C=C/O[C@@]2(C)Oc3c(C)c(O)c4c(O)c(c(/C=N/N5C(C)CN(Cc6ccc(C#N)cc6)CC5C)c(O)c4c3C2=O)NC(=O)/C(C)=C\C=C\[C@H](C)[C@H](O)[C@@H](C)[C@@H](O)[C@@H](C)[C@H](OC(C)=O)[C@@H]1C (stereo partly drawn)
active: RPMI-8226 leukemia -6.25% | OVCAR-3 ovarian -21.1%
inactive: SR leukemia 19.3% | OVCAR-5 ovarian 27.1% | OVCAR-4 ovarian 39.7% | SK-OV-3 ovarian 18.5% | IGROV1 ovarian 40.6% | HS 578T breast 45.6% | NCI/ADR-RES ovarian 40.1%

O=C(O)CCC(=O)OC[C@@H](NC(=O)C(Cl)Cl)[C@H](O)c1ccc([N+](=O)[O-])cc1
inactive: SR leukemia 95.9% | RPMI-8226 leukemia 89.5% | OVCAR-5 ovarian 93.5% | OVCAR-4 ovarian 102% | SK-OV-3 ovarian 107% | IGROV1 ovarian 97.2% | OVCAR-3 ovarian 121% | HS 578T breast 111% | NCI/ADR-RES ovarian 101%

CCNCCCn1c2c(c3ccc(F)cc3c1=O)C(=O)c1cc(OC)cnc1-2
inactive: HS 578T breast 14.9%
active: SR leukemia -4.37% | RPMI-8226 leukemia -25.7% | OVCAR-5 ovarian 3.24% | OVCAR-4 ovarian -4.39% | SK-OV-3 ovarian -30.4% | IGROV1 ovarian 2.58% | OVCAR-3 ovarian -16.9% | NCI/ADR-RES ovarian -29.4%

Oc1ccccc1/C=N/N1CCCCCC1
inactive: SR leukemia 99.3% | RPMI-8226 leukemia 99.6% | OVCAR-8 ovarian 116% | OVCAR-5 ovarian 105% | SK-OV-3 ovarian 112% | OVCAR-3 ovarian 108% | HS 578T breast 114% | NCI/ADR-RES ovarian 101%

Cc1ccc(C(NC(=O)c2ccccc2)c2ccc3cccnc3c2O)cc1 (stereo not drawn)
inactive: SR leukemia 11% | RPMI-8226 leukemia 14.9% | OVCAR-5 ovarian 44.8% | OVCAR-4 ovarian 19.8% | SK-OV-3 ovarian 19.3% | IGROV1 ovarian 17.1% | OVCAR-3 ovarian 31.5% | HS 578T breast 69.5% | NCI/ADR-RES ovarian 14%

Cn1ccnc1C(=O)/C=C/c1ccc(C(=O)Nc2nc3ccccc3[nH]2)cc1
inactive: SR leukemia 11.2% | RPMI-8226 leukemia 10.7% | OVCAR-5 ovarian 59.9% | OVCAR-4 ovarian 36.7% | SK-OV-3 ovarian 77.2% | IGROV1 ovarian 36% | HS 578T breast 40.2% | NCI/ADR-RES ovarian 24.6%
active: OVCAR-3 ovarian 7.54%

O=C(Nc1ccc(Cl)cc1)Nc1ccccc1CNc1nc(Nc2ccc(OCCN3CCCC3)cc2)ncc1Cl
active: SR leukemia 1.33% | RPMI-8226 leukemia -24.2% | OVCAR-4 ovarian -47.4% | OVCAR-3 ovarian -77.9% | NCI/ADR-RES ovarian -35.9%
inactive: OVCAR-5 ovarian 105% | SK-OV-3 ovarian 91.6% | IGROV1 ovarian 15.8% | HS 578T breast 96.4%
